Drawing on PubChem BioAssay (NCATS), this text covers z-score for ten molecules.

Records with an inconclusive call do not appear.

A short description of one assay: qHTS for identification of novel therapeutic agents for treatment of microphthalmiaassociated transcription factor (MiT) renal cell carcinoma (RCC) (AID 1963991). The note with it: TFE3-RCC viability, CellTiter-Glo, 48 h; measured here: UOK124 Z-AUC; stronger effect = lower value. The method in brief: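 Three TFE3-fusion RCC lines (UOK109, UOK124, UOK145), 500 cells/well in complete medium, were treated with MIPE 4.0 compounds for 48 hours at 37 C. Viability was by CellTiter-Glo luminescence, normalized to DMSO (100%) and empty wells (0%); curves fitted over 11 concentrations.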
For orientation: qHTS replaces the single test concentration by a dilution series.
With `CC=C1NC(=O)[C@H]2CSSCCC=C[C@H](CC(=O)N[C@H](C(C)C)C(=O)N2)OC(=O)[C@H](C(C)C)NC1=O`, the z-score was -4.08.

As to `COCCn1c2c([n+](Cc3cnccn3)c1C)C(=O)c1ccccc1C2=O`, the z-score is -3.42.

On to `CCc1c2c(nc3ccc(O)cc13)-c1cc3c(c(=O)n1C2)COC(=O)[C@]3(O)CC`, for which the z-score is -2.08.

In the case of `CC(NCc1ccc2c(c1)nc(NC(=O)c1ccc(-c3cn[nH]c3)s1)n2CC(C)(C)O)C(C)(C)C` (stereo not given), the z-score was -2.39.

`COc1cc(=C2C=c3ccccc3=N2)[nH]c1=Cc1[nH]c(C)cc1C`: the z-score is -0.978.

Regarding `Nc1cc(C(F)(F)F)c(-c2cc(N3CCOCC3)nc(N3CCOCC3)n2)cn1`, the z-score is -0.844.

Turning to `C[C@@]12O[C@@H](C[C@]1(O)CO)n1c3ccccc3c3c4c(c5c6ccccc6n2c5c31)CNC4=O`, the z-score was -0.853.

As for `O=C(Cc1ccc(-c2ccc(OCCN3CCOCC3)cc2)cn1)NCc1ccccc1`, the z-score is -2.5.

Consider `Cc1ccc(-c2ncn(-c3ccc(Nc4nccc(-c5cccc(N6CCOCC6)c5)n4)cc3)n2)cn1`, for which the z-score is -2.07.

As to `CC[C@@]1(O)C(=O)OCc2c1cc1n(c2=O)Cc2cc3cc(O)ccc3nc2-1`, the z-score is -1.78.

Still in this assay, the particulars now being: TFE3-RCC viability, CellTiter-Glo, 48 h; measured here: UOK145 Z-AUC; stronger effect = lower value.
For the molecule `CC=C1NC(=O)[C@H]2CSSCCC=C[C@H](CC(=O)N[C@H](C(C)C)C(=O)N2)OC(=O)[C@H](C(C)C)NC1=O`, the z-score was -2.33.

Turning to `COCCn1c2c([n+](Cc3cnccn3)c1C)C(=O)c1ccccc1C2=O`, the z-score was -3.23.

As for `CCc1c2c(nc3ccc(O)cc13)-c1cc3c(c(=O)n1C2)COC(=O)[C@]3(O)CC`, the z-score is -2.56.

As to `CC(NCc1ccc2c(c1)nc(NC(=O)c1ccc(-c3cn[nH]c3)s1)n2CC(C)(C)O)C(C)(C)C` (stereo not given), the z-score was -1.22.

Regarding `COc1cc(=C2C=c3ccccc3=N2)[nH]c1=Cc1[nH]c(C)cc1C`, the z-score was -0.974.

With `Nc1cc(C(F)(F)F)c(-c2cc(N3CCOCC3)nc(N3CCOCC3)n2)cn1`, the z-score is -1.62.

As for `C[C@@]12O[C@@H](C[C@]1(O)CO)n1c3ccccc3c3c4c(c5c6ccccc6n2c5c31)CNC4=O`, the z-score is -1.26.

For the molecule `O=C(Cc1ccc(-c2ccc(OCCN3CCOCC3)cc2)cn1)NCc1ccccc1`, the z-score is -1.24.

`Cc1ccc(-c2ncn(-c3ccc(Nc4nccc(-c5cccc(N6CCOCC6)c5)n4)cc3)n2)cn1`: the z-score was -1.38.

Take `CC[C@@]1(O)C(=O)OCc2c1cc1n(c2=O)Cc2cc3cc(O)ccc3nc2-1`: the z-score is -2.02.
